# From PubChem BioAssay (NCATS)
# Several values for one entry are separate records, joined by “and”; a condition that tells them apart may be missing. Equal entries are not always repeated. Results filed as inconclusive are left out. Activity calls are given as the source filed them. Calls follow the shape of the dose curve; as a rule, active = well fitted cell-killing curve with a large enough effect; inconclusive = small, poorly fitted or top-dose-only effect; inactive = flat fitted curve, though single readings scatter. Peptide text beside a SMILES is read from it. * marks the point of attachment. Cbz = O=C(OCc1ccccc1)*
# Experiment: Cellular viability qHTS for adrenocortical cancer (ACC) cell line SW-13 (AID 1963989); also: nearly all actives have a fitted effect of over 65% in size;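 as to activity (max response): cells grown in serum-free medium with ITS supplement; % is scaled to controls: 0 for no effect and ±100 for the full control effect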
# Details: SW-13 ACC cells viability, CellTiter-Glo, 48 h; activity (max response): hits give low values
# Summary of the method: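 Here, serum-free SW-13 cultures were dosed up to 46 uM. Following 48 h, ATP-dependent luminescence (CellTiter-Glo) reported viable cells, and logistic modeling produced IC50 values.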
# Potency is read from the fitted curve at half-maximal effect.
Compound,activity (max response),Potency
O=C1CCCC2=C1C(c1[nH]ncc1Cl)N=C(Nc1nc3ccccc3o1)N2 (stereo unspecified),-9.4% (inactive),
CCN1CCN(c2ccc(Nc3cc(N(C)C(=O)Nc4c(Cl)c(OC)cc(OC)c4Cl)ncn3)cc2)CC1,-7.03% (inactive),
C[N+](C)(C)CC(=O)O,-6.24% (inactive) and 7.87% (inactive),
COCCCN1CCC(NC(=O)c2cc(Cl)c(N)c3c2OCC3)CC1,15.7% (inactive) and -2.89% (inactive),
Cc1cc2c(s1)Nc1ccccc1N=C2N1CCN(C)CC1,-7.86% (inactive),
CC1Cc2ccccc2N1NC(=O)c1ccc(Cl)c(S(N)(=O)=O)c1 (stereo unspecified),9.73% (inactive) and 7.78% (inactive),
Nc1[nH]c(=O)ncc1F,6.88% (inactive),
CC1(C)O[C@H]2CC(=O)OC[C@]23[C@H]2CC[C@@]4(C)[C@H](c5ccoc5)OC(=O)[C@H]5O[C@]54[C@]2(C)C(=O)C[C@@H]13,7.85% (inactive),
O=C(/C=C\n1cnc(-c2cc(C(F)(F)F)cc(C(F)(F)F)c2)n1)NNc1cnccn1,,12.6 µM (active)
CCCc1cc(C(N)=S)ccn1,7.42% (inactive) and -7.33% (inactive),
C=C1C(=O)[C@@]23C(CC[C@@H]1[C@H]2O)[C@@]12CO[C@]3(O)[C@@H](O)[C@@H]1C(C)(C)CC[C@@H]2O (stereo partly specified),,28.2 µM (active)
CCc1ccc(OCc2ccccc2C(=O)Nc2ccc3nc(C)cc(N)c3c2)cc1,,5.01 µM (active)
CC(C)(C)c1nc2c3cc[nH]c(=O)c3c3cc(F)ccc3c2[nH]1,-16.1% (inactive),
N#Cc1ccnc(Nc2cc(C3CCN(C4COC4)CC3)cc(N3CCC(F)(F)C3)n2)c1,,15.8 µM (active)
CC(C)C[C@@H](C=O)NC(=O)[C@H](CC(C)C)NC(=O)[C@H](CC(C)C)NC(=O)OCc1ccccc1 (Cbz-Leu-Leu-Leu-aldehyde),,0.794 µM (active)
CCCCS(=N)(=O)CCC(N)C(=O)O (stereo unspecified),9.43% (inactive),

Compound,activity (max response),Potency
CN1CCN(c2ccc(C(=O)Nc3n[nH]c4ccc(Cc5cc(F)cc(F)c5)cc34)c(NC3CCOCC3)c2)CC1,,3.16 µM (active)
COc1c(C)cnc(Cn2cnc3c(Cl)nc(N)nc32)c1C,,2 µM (active)
CCN(c1ccccc1)c1cc(NC)[n+](C)c(C)n1,-0.574% (inactive),
CCCc1nn(C)c2c(=O)[nH]c(-c3cc(S(=O)(=O)N4CCN(C)CC4)ccc3OCC)nc12,1.97% (inactive) and 1.26% (inactive),
CC1CCN(c2cc(N3CCN(C)CC3)ccc2NC(=O)c2cc(C#N)c[nH]2)CC1,-21.1% (inactive),
O=S(=O)(O)CCS,21.9% (inactive) and 0.753% (inactive),
COCCNCCCn1c(C(=O)CF)c(-c2ccc(C)cc2)c2c(N)ncnc21,7.79% (inactive),
NCCCC(N)(C(=O)O)C(F)F (stereo unspecified),1.41% (inactive) and -0.581% (inactive),
Nc1[nH]nc2nnc(-c3c(-c4ccccc4)nn4ccccc34)cc12,-4.73% (inactive),
COC(=O)C1C2CC3c4[nH]c5cc(OC)ccc5c4CCN3CC2CC(OC(=O)c2cc(OC)c(OC)c(OC)c2)C1OC (stereo unspecified),-10.6% (inactive),
Nc1nc2c(ncn2COC(CO)CO)c(=O)[nH]1,8.16% (inactive) and -8.2% (inactive),
OC(CCN1CCCCC1)(c1ccccc1)C1CC2C=CC1C2 (stereo unspecified),-4.13% (inactive) and -26% (inactive),
Nc1nc(Nc2ccc(S(N)(=O)=O)cc2)nn1C(=O)c1c(F)cccc1F,,3.55 µM (active)
CNC(=O)c1nn(C)c2c1C(C)(C)Cc1cnc(Nc3ccc(N4CCN(C)CC4)cc3)nc1-2,,5.01 µM (active)
Cc1ccc(C(=O)Nc2cccc(C(F)(F)F)c2)cc1-c1ccc2nc(NCCN3CCOCC3)ncc2c1,,14.1 µM (active)

# Experiment: Cellular viability qHTS for adrenocortical cancer (ACC) cell line NCI-H295R (AID 1963990); also: nearly all actives have a fitted effect of over 60% in size
# Details: CellTiter-Glo ATP luminescence, 48 h; series mostly up to 46.1 µM
# Summary of the method: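 Viability of NCI-H295R after 48 h of treatment (final up to 46 uM) measured through cellular ATP luminescence.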
row,Compound,Potency
1,O=C1CCCC2=C1C(c1[nH]ncc1Cl)N=C(Nc1nc3ccccc3o1)N2 (stereo unspecified),inactive
2,CCN1CCN(c2ccc(Nc3cc(N(C)C(=O)Nc4c(Cl)c(OC)cc(OC)c4Cl)ncn3)cc2)CC1,inactive
3,C[N+](C)(C)CC(=O)O,inactive
4,COCCCN1CCC(NC(=O)c2cc(Cl)c(N)c3c2OCC3)CC1,inactive
5,CNC(=O)c1ccc(Nc2ncc(C(F)(F)F)c(NCc3nccnc3N(C)S(C)(=O)=O)n2)cc1,7.94 µM (active)
6,O=C1NC(=O)C(c2cnc3ccccn23)=C1c1cn2c3c(cccc13)CN(C(=O)N1CCOCC1)CC2,inactive
7,Cc1cc2c(s1)Nc1ccccc1N=C2N1CCN(C)CC1,inactive
8,CC1Cc2ccccc2N1NC(=O)c1ccc(Cl)c(S(N)(=O)=O)c1 (stereo unspecified),inactive
9,Nc1[nH]c(=O)ncc1F,inactive
10,CC1(C)O[C@H]2CC(=O)OC[C@]23[C@H]2CC[C@@]4(C)[C@H](c5ccoc5)OC(=O)[C@H]5O[C@]54[C@]2(C)C(=O)C[C@@H]13,inactive
11,O=C(/C=C\n1cnc(-c2cc(C(F)(F)F)cc(C(F)(F)F)c2)n1)NNc1cnccn1,2.24 µM (active)
12,CCCc1cc(C(N)=S)ccn1,inactive
13,C=C1C(=O)[C@@]23C(CC[C@@H]1[C@H]2O)[C@@]12CO[C@]3(O)[C@@H](O)[C@@H]1C(C)(C)CC[C@@H]2O (stereo partly specified),10 µM (active)
14,CCc1ccc(OCc2ccccc2C(=O)Nc2ccc3nc(C)cc(N)c3c2)cc1,5.62 µM (active)
15,CC(C)(C)c1nc2c3cc[nH]c(=O)c3c3cc(F)ccc3c2[nH]1,inactive
16,CO[C@@H]1C(N(C)C(=O)c2ccccc2)C[C@H]2O[C@]1(C)n1c3ccccc3c3c4c(c5c6ccccc6n2c5c31)C(=O)NC4=O (stereo partly specified),inactive
17,N#Cc1ccnc(Nc2cc(C3CCN(C4COC4)CC3)cc(N3CCC(F)(F)C3)n2)c1,10 µM (active)
18,CC1(C)CCC(c2ccc(Cl)cc2)=C(CN2CCN(c3ccc(C(=O)NS(=O)(=O)c4ccc(N[C@H](CCN5CCOCC5)CSc5ccccc5)c(S(=O)(=O)C(F)(F)F)c4)cc3)CC2)C1,inactive

row,Compound,Potency
1,CCCCS(=N)(=O)CCC(N)C(=O)O (stereo unspecified),inactive
2,O=C(O)CCNC(=O)c1ccc(N=Nc2ccc(O)c(C(=O)O)c2)cc1,inactive
3,CN1CCN(c2ccc(C(=O)Nc3n[nH]c4ccc(Cc5cc(F)cc(F)c5)cc34)c(NC3CCOCC3)c2)CC1,7.08 µM (active)
4,COc1c(C)cnc(Cn2cnc3c(Cl)nc(N)nc32)c1C,1.78 µM (active)
5,CCN(c1ccccc1)c1cc(NC)[n+](C)c(C)n1,inactive
6,CCCc1nn(C)c2c(=O)[nH]c(-c3cc(S(=O)(=O)N4CCN(C)CC4)ccc3OCC)nc12,inactive
7,CC1CCN(c2cc(N3CCN(C)CC3)ccc2NC(=O)c2cc(C#N)c[nH]2)CC1,inactive
8,C[C@H]1[C@@H](OC(=O)CCC(=O)O)O[C@@H]2O[C@@]3(C)CC[C@@H]4[C@H](C)CC[C@@H]1[C@@]24OO3,17.8 µM (active)
9,O=S(=O)(O)CCS,inactive
10,COCCNCCCn1c(C(=O)CF)c(-c2ccc(C)cc2)c2c(N)ncnc21,inactive
11,NCCCC(N)(C(=O)O)C(F)F (stereo unspecified),inactive
12,Nc1[nH]nc2nnc(-c3c(-c4ccccc4)nn4ccccc34)cc12,inactive
13,Nc1nc2c(ncn2COC(CO)CO)c(=O)[nH]1,inactive
14,OC(CCN1CCCCC1)(c1ccccc1)C1CC2C=CC1C2 (stereo unspecified),inactive
15,Nc1nc(Nc2ccc(S(N)(=O)=O)cc2)nn1C(=O)c1c(F)cccc1F,15.8 µM (active)
16,CNC(=O)c1nn(C)c2c1C(C)(C)Cc1cnc(Nc3ccc(N4CCN(C)CC4)cc3)nc1-2,14.1 µM (active)
17,Cc1ccc(C(=O)Nc2cccc(C(F)(F)F)c2)cc1-c1ccc2nc(NCCN3CCOCC3)ncc2c1,22.4 µM (active)
